High-throughput results from PubChem.
MsrA act – activators of bovine methionine sulfoxide reductase A. purified bovine MsrA, absorbance read-out. activation, % at 10.6 µM. hit rate 0.3% among 360,000; in the data active means activation above about 7.5%
PKA-R2B activ – PKA-R2B complex activation. P22694+P31323. PKA-R2B holoenzyme dissociation, Cy5-IP20 fluorescence polarization; R2B truncated from residue 108, S112A mutant; 0% DMSO only, 100% 113 µM cGMP. activation, % at 11.4 µM. hit rate 0.079% among 340,000. AID 504700;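 active means activation above a cutoff set at the mean over all compounds plus 3 SD, cut at about 18% in these data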;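 further: higher means more holoenzyme dissociation and a rise in polarization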
Target sequence (P31323 whole entry, looked up, other chains not shown, the tested form may be a part): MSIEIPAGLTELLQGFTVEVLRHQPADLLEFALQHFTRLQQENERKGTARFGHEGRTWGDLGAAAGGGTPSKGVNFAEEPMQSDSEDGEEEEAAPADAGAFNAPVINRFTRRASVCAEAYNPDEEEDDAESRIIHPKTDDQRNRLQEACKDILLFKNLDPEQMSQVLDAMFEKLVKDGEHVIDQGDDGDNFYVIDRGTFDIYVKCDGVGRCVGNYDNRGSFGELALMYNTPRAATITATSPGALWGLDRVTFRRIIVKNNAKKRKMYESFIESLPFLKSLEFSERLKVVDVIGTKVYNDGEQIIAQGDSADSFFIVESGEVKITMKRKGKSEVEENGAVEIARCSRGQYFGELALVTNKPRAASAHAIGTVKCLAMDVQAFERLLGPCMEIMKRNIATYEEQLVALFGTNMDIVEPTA
PKA-R1A activ – activates the PKA-R1A holoenzyme complex. AID 504707. activation, % at 11.4 µM. P00514+P68181. hit rate 0.083% among 340,000. PKA-R1A dissociation, Cy5-IP20 fluorescence polarization; scaled: DMSO 0%, 113 µM cGMP 100%;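 active means percent activation above the mean of all tested compounds plus 3 SD, cut at about 19% in these data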;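 further: higher means more PKAc released from R1A so a rise in polarization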
MsrA inh – inhibitors of bovine MsrA; inhibition, % at 15.5 µM; purified bovine MsrA, absorbance read-out; AID 651718; hit rate 0.75% among 360,000
MsrA inh confirm – confirmation of bovine MsrA inhibitors | shares compounds with MsrA inh | purified bovine MsrA, absorbance read-out | inhibition, % at 15.5 µM | hit rate 41% among 2,300;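 further: coupled to thioredoxin reductase with NADPH and selenocystamine and DMSO as substrate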
Numbers stand for hits; – = inactive; · = no result shown. The list is not random: actives were taken first. Their share in the collection is about 1.1%. Unless noted, no stated cut-off is given here; in the data, active means inhibition above about 4.5%; inactive means the rest.

SMILES	MsrA act	PKA-R2B activ	PKA-R1A activ	MsrA inh	MsrA inh confirm
Oc1ccc(/C=N/N=C/c2ccc(O)cc2)cc1	–	–	–	5.3	5.5
Nc1ccc(-c2nc3ccc(N)cc3s2)cc1	–	–	–	5.6	7.5
Cc1ccc2nc(CN(C)C(=O)[C@H](CCc3ccccc3)NC(=O)[C@H]3O[C@@H](n4cnc5c(N)ncnc54)[C@H](O)[C@@H]3O)[nH]c2c1	·	·	·	–	·
CC(C)N(C[C@@H]1CSCCS(=O)(=O)N1)C1CCCCC1	·	·	·	–	·
COc1cc(/C=C/c2ccc3cccc([N+](=O)[O-])c3n2)ccc1OCC(=O)O	–	–	–	5.8	–
O=C(NCC1CCN(C(=O)C(=O)c2cccs2)CC1)c1ccc2c(c1)CCO2	·	·	·	–	·
CCCCC1OC(CCc2ccccc2)CC2=C1C(=O)OC(C)(C)O2 (stereo unspecified)	·	·	·	–	·
NC(=O)[C@@H]1CCCN1C(=O)[C@H](CCc1ccccc1)NC(=O)[C@H]1O[C@@H](n2cnc3c(N)ncnc32)[C@H](O)[C@@H]1O	·	·	·	–	·
COc1ccc(N=C2CC(C)(C)CC(=O)/C2=C(/O)c2ccccc2)cc1	–	–	–	4.9	–
CCN(c1cccc(C)c1)S(=O)(=O)c1nnc(NC(=O)c2ccco2)s1	–	–	–	–	·
CCn1c(C)nc2cc(C(=O)N/N=C/c3ccc(OC)c(O)c3)ccc21	–	–	–	7.5	4.7
CCc1ccccc1NC(=O)Cn1cccc1C1=NC(c2ccccc2)CO1 (stereo unspecified)	–	–	–	–	·
COc1cccc(-c2nc3ccccc3c(=O)o2)c1	–	–	–	–	·
CCC(=O)N1c2ccccc2NC2=C(C(=O)CCC2)C1c1cccnc1 (stereo unspecified)	–	–	–	4.8	–
CSCc1c(C(=O)N2CCCc3ccccc32)oc2ccccc12	–	–	–	8.4	–
S=c1[nH]nc(C2CCCCC2)n1/N=C/c1ccccc1Cl	–	–	–	15	12
O=C(CN1CCOCC1)Nc1ccc([N+](=O)[O-])cc1Br	–	–	–	–	·
N#Cc1c(-n2cccc2C=O)sc2c1CCCC2	–	–	–	11	10.0
C=CCN=C1CC(C)(C)CC(=O)/C1=C(\O)c1ccccc1	–	–	–	–	·
Fc1cnc(N2CCOCC2)nc1N1CCc2ccccc21	–	–	–	8.0	–
CCOc1cc(/C=N/NC(=O)C(=O)NCc2cccnc2)ccc1O	–	–	–	5.7	–
Cn1cc([N+](=O)[O-])c(C(=O)N2CCN(Cc3ccc4c(c3)OCO4)CC2)n1	–	–	–	–	·
COC(=O)CC/C(O)=C1\C(=O)CC(C)(C)CC1=Nc1ccccc1OC	–	–	–	–	·
COC(=O)C1=C(C)N(C)C(=NCc2ccc(OC)cc2)NC1c1ccc(Cl)cc1 (stereo unspecified)	·	·	·	–	·
COCCN(CCOC)C(=O)[C@H](CCc1ccccc1)NC(=O)[C@H]1O[C@@H](n2cnc3c(N)ncnc32)[C@H](O)[C@@H]1O	·	·	·	–	·
SMILES	MsrA act	PKA-R2B activ	PKA-R1A activ	MsrA inh	MsrA inh confirm
O=Cc1ccc(-c2ccc(C(=O)O)cc2)o1	–	–	–	7.2	–
COc1ccc(/C=N/N2C(=O)C3C4C=CC(C4)C3C2=O)cc1[N+](=O)[O-] (stereo unspecified)	–	–	–	8.4	8.2
CC(=O)c1sc(NC(=O)c2cccnc2Cl)nc1C	–	–	–	5.0	–
O=C1c2ccccc2C(c2nnnn2Cc2ccccc2)N1Cc1cccs1 (stereo unspecified)	–	·	·	–	·
CC(=O)N1c2ccccc2NC2=C(C(=O)CCC2)C1c1ccco1 (stereo unspecified)	–	–	–	4.9	–
Cc1nn(-c2ccccc2)c(N)c1N=Nc1ccccc1	–	–	–	5.3	–
COc1ccc(C=NN(C)C(=O)Nc2cccc(Cl)c2)cc1OC	·	·	·	–	·
O=C(OCc1ccccc1)N1CCC2CC1c1c(Cl)cccc12 (stereo unspecified)	–	–	–	5.6	–
Cc1[nH]c2ccccc2c1/C=N\NC(=O)c1ccco1	–	–	–	6.6	5.3
COc1cccc2cc(C(=O)Oc3ccc(NC(C)=O)cc3)c(=O)oc12	–	–	–	4.7	–
CCOC(=O)C1C(=O)C=C(c2ccc([N+](=O)[O-])cc2)CC1c1ccccc1 (stereo unspecified)	–	–	–	–	·
CCc1nccn1C(=O)c1cnn2c(C(F)F)cc(-c3ccc(C)cc3)nc12	–	–	–	4.8	25.6
O=C(CN1C(=O)S/C(=C/c2ccccn2)C1=O)N1CCOCC1	–	–	–	5.3	4.8
O=C(c1cnc2sccn2c1=O)N(Cc1ccccc1)c1ccccn1	–	–	–	5.0	–
